# In ChEMBL document CHEMBL4513216, “Probing the Open Global Health Chemical Diversity Library for Multistage-Active Starting Points for Next-Generation Antimalarials” (ACS Infect Dis, 2020):
# Among all 65,000 compounds or so, about 2,100 (3.2%) showed an effect of 50% or more. The median lay at about -52%. Shown is part of a subset that was picked to be rich in strong results.
# Test system: Plasmodium falciparum
# Experiment: Screen against P. falciparum Asexual Blood Stage (ABS), at 5uM
# Assay type: functional, Dd2
# Conditions: tested at 5 uM
row,SMILES,INHIBITION
1,COCCN1CCC2(CC1)CN(C(=O)c1ccco1)CCO2,-29.3%
2,COCCN(Cc1cnn(C)c1)C(=O)C1CCCN(C2CCOCC2)C1 (stereo not drawn),-15.9%
3,Cc1occc1C(=O)N1C[C@@H]2CCCO[C@@H]2[C@H](NC(=O)CC2CC2)C1,-27.2%
4,COCCN1CCO[C@H]2CN(C(=O)c3cccs3)C[C@H]21,-92.4%
5,Cc1cc2c(cc1NC(=O)NC(C)(C)C)OCO2,-23.5%
6,CCN(C)C(=O)CCN(C)Cc1cnc(C)s1,-125%
7,O=C(COc1coc(CN2CCOCC2)cc1=O)Nc1ccc(Cl)cc1,-117%
8,CCCN1CCC2(CC1)COc1ccccc1S(=O)(=O)N(CC1CC1)C2,-32.6%
9,COc1cc(C2c3c(n[nH]c3C)N=C3COC(=O)C32)cc2c1OCO2 (stereo not drawn),-31.7%
10,CNS(=O)(=O)CCCN(C)Cc1cc(C)ccc1OC,26.6%
11,COc1ccccc1C(=O)N1CC(=O)N(C2CCCCC2)CC(O)C1 (stereo not drawn),-37%
12,COc1c(CNC2CCOc3ccccc32)c(C(C)C)nn1C (stereo not drawn),-20.7%
13,O=S(=O)(c1ccc(Cl)s1)N1CCN(Cc2nc(-c3ccco3)cs2)CC1,-66%
14,COc1ccccc1CN1CCCC2(Cc3ccccc3CNC2=O)C1 (stereo not drawn),54.5%
15,CCN1CC(C)(C)CN(C(=O)CCc2ccccc2)CC1=O,-37%
16,CN1CCN(C[C@@H]2OC[C@H]3CN(CCc4ccccc4)CC[C@H]32)CC1,66.1%
17,CN(C)C1CCN(c2cc(-c3ccccc3)nc3ccnn23)C1 (stereo not drawn),51.3%
18,Clc1cccc(Cl)c1CNCCOc1ccccn1,-77.7%
19,CCc1nc(CNCC2CCCN2c2cccnn2)cs1 (stereo not drawn),58.7%
20,CCN1CCCC(CNC(=O)C2(c3cccc(Cl)c3)CC2)C1 (stereo not drawn),69.7%
21,CC(=O)Nc1ccc(-c2cn(CCn3c(C)cc(C)nc3=O)nn2)cc1,-49.9%
22,CCOC(=O)CN(C)Cc1cnc(C)s1,-142%
23,c1ncc2c(n1)CN(Cc1nc(-c3ccc4c(c3)OCO4)no1)CC2,21%

row,SMILES,INHIBITION
1,Cc1nc(CNC(=O)Nc2ccc3c(c2)CCCN3C)sc1C,60.4%
2,COc1ccc(Oc2ncccc2F)cc1CN1CCCC1,15.9%
3,OC1CCN(Cc2c(C3CCCNC3)[nH]c3ncccc23)CC1 (stereo not drawn),-65.3%
4,CCN(CC)Cc1cn2c(n1)CN(C1CCOC1)CC2 (stereo not drawn),-107%
5,c1ccc(C2=NOC3(CCN(Cc4c[nH]c5ccccc45)CC3)C2)cc1,36.1%
6,OC1(CN2CCCCC2)CCN(c2nccc(C(F)(F)F)n2)C1 (stereo not drawn),-41.9%
7,Cc1ccc(F)c(N2CCCC(Nc3nccn4cnnc34)C2=O)c1 (stereo not drawn),-141%
8,O=C(Cn1ccnc1)N1C[C@@H]2CC[C@H](Oc3ccccc3Cl)[C@@H]2C1,-43.2%
9,CC(=O)N1CC2C[C@]2(NC(=O)c2ccco2)C1 (stereo partly drawn),50.3%
10,Oc1ccc(CCC2CCCCN2Cc2noc(C3CC3)n2)cc1 (stereo not drawn),-61.9%
11,CCc1ccsc1C(=O)N1CCN(CCN2C(=O)CCC2=O)CC1,-170%
12,COCC1CC2(CCN(Cc3ccco3)CC2)CN1C(C)C (stereo not drawn),64.6%
13,Cn1cc(CN2CCc3ccc(=O)n(CC4CC4)c3CC2)cn1,-67.9%
14,CCn1ncc2c1CN(CCc1cccc(Cl)c1)CC2COC (stereo not drawn),-27.5%
15,CC(C)COCCC(=O)NCc1cn2cc(Br)ccc2n1,-27.3%
16,CCN(C(=O)CN1CCCN(c2nc(C)ns2)CC1)C1CC1,-126%
17,c1ccc(-c2cc(CNCCCN3CCCCC3)c3nnnn3c2)cc1,65.4%
18,Cc1noc(C(C)C)c1C(=O)NCC1CCN(c2ccccc2)C1 (stereo not drawn),35.6%
19,Cc1ccc(C(=O)Nc2ccccc2F)n1C,-184%
20,CN(Cc1ccccc1)CC(O)Cn1cnc2sccc2c1=O (stereo not drawn),62.1%
21,O=C(C(CNCc1ccsc1)c1ccccc1)N1CCOCC1 (stereo not drawn),63.6%
22,O=C(NC1CCCN(CCCc2ccccc2)C1)c1ccc(Cl)s1 (stereo not drawn),60.9%
23,CC(C)CCc1nc(CNCC2CCCN2c2cccnn2)cs1 (stereo not drawn),67.4%

row,SMILES,INHIBITION
1,CC(C)c1nnc2n1CCN(C(=O)Cc1csc(C(C)(C)C)n1)C2,20.2%
2,CCN(CC)C(=O)CN1CCC2(C=Cc3cc(Cl)c(C)cc3O2)CC1,49.3%
3,Clc1cccc(C(CNCc2cccnc2)N2CCOCC2)c1 (stereo not drawn),56.9%
4,O=C(C1CCCC1)N1CCCC(c2cccc(-n3ccnc3)n2)C1 (stereo not drawn),-46.4%
5,CC(=O)N1CCCC(c2ccc(Br)cn2)C1 (stereo not drawn),-147%
6,c1cc(-c2cnccn2)cc(-c2ccn(CCN3CCCCC3)n2)c1,43.8%
7,CC(C)n1cc(C(=O)N2CCN(c3cccc(C(F)(F)F)c3)CC2)cn1,-46.5%
8,CCN1CCC(CNCc2c[nH]nc2C(C)(C)C)C1 (stereo not drawn),-143%
9,CC(C)c1ccc(-n2nnc(C(=O)O)c2-c2ccccn2)cc1,-101%
10,O=C(N1CCCC1)N1CCC2(CCCN(CCOc3ccccc3)C2)C1 (stereo not drawn),-1.79%
11,CS(=O)(=O)N1CCN(C(=O)CCn2cccn2)CC1,-7.11%
12,Cc1nnc2n1CCN(Cc1ncc(-c3ccccc3)o1)C2,-95.9%
13,CCN(CC)C(=O)C1CCCN1C(=O)c1cccc(-n2cnnn2)c1 (stereo not drawn),-72.5%
14,COc1cc(C(=O)Nc2nc(C)no2)ccc1OC(F)F,-35.8%
15,Cn1cnnc1CNC(=O)C1CCCN(Cc2cccc(F)c2)C1 (stereo not drawn),-141%
16,CN(Cc1ccccc1)c1ncccc1CNC1CCSCC1,26.2%
17,CCCC(=O)N1CC[C@@H]2[C@H](CC1)N(Cc1cccc(C)n1)CCS2(=O)=O,-82%
18,Cc1ccc(N2CCC3(CCN(Cc4ccccn4)CC3)CC2)nn1,-21.1%
19,Cc1nc(CN2CCCC(NCCOc3ccccc3)C2)no1 (stereo not drawn),-55.9%
20,CC(C)c1nccc(CN2CCCC(O)(CN3CCCC3)C2)n1 (stereo not drawn),-69.7%
21,O=C1COC2(CCN(c3ncccn3)CC2)CN1,-86%
22,CSc1ccc(C(CNC(=O)C2CC2)N2CCc3sccc3C2)cc1 (stereo not drawn),20.6%
